# Results filed as inconclusive are left out. Calls of active or inactive are those of the source. Unless noted, calls follow the shape of the dose curve; as a rule, active = well fitted curve in the direction sought with a large enough effect; inconclusive = small, poorly fitted or top-dose-only effect, or another doubt; inactive = no such curve, though single readings can be large; an effect the other way counts as inactive or inconclusive.
# What was measured:
# [1] = Quantitative High-Throughput drug screen in 47 multiple myeloma cell lines against the NCATS MIPE library collection: PE2_PLB cell viability assay (AID 1919869); also: nearly all actives have a fitted effect of over 35% in size; also: potency is read from the fitted curve at half-maximal effect
# In short: (§1)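 Plated at 500 cells per well, myeloma lines received MIPE 4.0 compounds by pin tool. Following 48 h culture at 37 °C, CellTiter-Glo luminescence gave viability relative to DMSO and media-only controls.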
# [2] = Quantitative High-Throughput drug screen in 47 multiple myeloma cell lines against the NCATS MIPE library collection: PCM6_Riken cell viability assay (AID 1919870); also: nearly all actives have a fitted effect of over 30% in size; also: potency is read from the fitted curve at half-maximal effect
# In short: as §1
# [3] = Quantitative High-Throughput drug screen in 47 multiple myeloma cell lines against the NCATS MIPE library collection: RPMI8226_ATCC cell viability assay (AID 1919871); also: nearly all actives have a fitted effect of over 30% in size; also: potency is read from the fitted curve at half-maximal effect
# In short: as §1
# [4] = Quantitative High-Throughput drug screen in 47 multiple myeloma cell lines against the NCATS MIPE library collection: OPM2_DSMZ cell viability assay (AID 1919872); also: nearly all actives have a fitted effect of over 30% in size; also: potency is read from the fitted curve at half-maximal effect
# In short: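 Approved and investigational drugs from MIPE 4.0 were added by pin tool to 500 cells per well. After 48 hours at 37C, ATP-based CellTiter-Glo luminescence indicated remaining viability.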
# [5] = Quantitative High-Throughput drug screen in 47 multiple myeloma cell lines against the NCATS MIPE library collection: KMS11_JCRBsus cell viability assay (AID 1919873); also: nearly all actives have a fitted effect of over 50% in size; also: potency is read from the fitted curve at half-maximal effect
# In short: as §1
# [6] = Quantitative High-Throughput drug screen in 47 multiple myeloma cell lines against the NCATS MIPE library collection: KMS28BM_JCRB cell viability assay (AID 1919874); also: nearly all actives have a fitted effect of over 35% in size; also: potency is read from the fitted curve at half-maximal effect
# In short: as §1
# [7] = qHTS drug screen for cell cycle checkpoint inhibitors in PARPi-resistant BRCA-mutant ovarian cancer cell lines. (AID 1963452; calls by dose curve; also: potency is read from the fitted curve at half-maximal effect); details: PEO1/OlaR viability, CellTiter-Glo luminescence, 96 h; for Z-AUC: stronger effect = lower value
# In short: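 PEO1, PEO4 and PEO1/OlaR ovarian cancer cells, 600 per well, exposed 96 h at 37C to a dilution series. Viability read by CellTiter-Glo luminescence, normalized to DMSO and empty wells; activity summarized as Z-AUC.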
# [8] = qHTS for identification of novel therapeutic agents for treatment of microphthalmiaassociated transcription factor (MiT) renal cell carcinoma (RCC) (AID 1963991; calls by dose curve; also: potency is read from the fitted curve at half-maximal effect); details: CellTiter-Glo, 48 h; for z-score: stronger effect = lower value
# In short: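 Three TFE3-fusion RCC lines (UOK109, UOK124, UOK145), 500 cells/well in complete medium, were treated with MIPE 4.0 compounds for 48 hours at 37 C. Viability was by CellTiter-Glo luminescence, normalized to DMSO (100%) and empty wells (0%); curves fitted over 11 concentrations.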
# [9] = qHTS profiling for inhibitors of Plasmodium falciparum proliferation (AID 504749);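 also: 0% = DMSO vehicle and full inhibition = artemisinin control; nearly all actives have a fitted effect of over 60% in size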; details: P. falciparum in erythrocytes, SYBR Green DNA, 72 h, at 28.7 µM (top of the series)
# In short: (§2)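 Three-day growth assay of blood-stage parasites in erythrocytes (0.3% parasitemia, 2.5% hematocrit) at 37 C, 5% CO2, quantified by SYBR Green DNA staining after overnight detergent lysis.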
# 3D7 = experiment: as above; details: P. falciparum in erythrocytes, SYBR Green DNA, 72 h; series mostly up to 28.7 µM
# In short: as §2
# AA1029 = experiment: as above; details: P. falciparum in erythrocytes, SYBR Green DNA, 72 h; series mostly up to 28.7 µM
# In short: as §2
# AS120 = experiment: as above; details: P. falciparum in erythrocytes, SYBR Green DNA, 72 h; series mostly up to 28.7 µM
# In short: as §2
# ATS189 = experiment: as above; details: P. falciparum in erythrocytes, SYBR Green DNA, 72 h; series mostly up to 28.7 µM
# In short: as §2
# ATS95 = experiment: as above; details: P. falciparum in erythrocytes, SYBR Green DNA, 72 h; series mostly up to 28.7 µM
# In short: as §2
# C2A = experiment: as above; details: P. falciparum in erythrocytes, SYBR Green DNA, 72 h; series mostly up to 28.7 µM
# In short: as §2
# CP185 = experiment: as above; details: P. falciparum in erythrocytes, SYBR Green DNA, 72 h; series mostly up to 28.7 µM
# In short: as §2
# CP191 = experiment: as above; details: P. falciparum in erythrocytes, SYBR Green DNA, 72 h; series mostly up to 28.7 µM
# In short: as §2
# CP192 = experiment: as above; details: P. falciparum in erythrocytes, SYBR Green DNA, 72 h; series mostly up to 28.7 µM
# In short: as §2
# [10] = Quantitative High-Throughput drug screen in 47 multiple myeloma cell lines against the NCATS MIPE library collection: UTMC2_PLB cell viability assay (AID 1919868); details: CellTiter-Glo ATP luminescence, 48 h; viability (% of DMSO control): at 45.8 µM (top of the series) unless noted; also: nearly all actives have a fitted effect of over 55% in size; also: potency is read from the fitted curve at half-maximal effect;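 as to viability (% of DMSO control): 100% = DMSO-only wells and 0% = media-only wells without cells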
# In short: as §1
# 7G8 = experiment: qHTS profiling for inhibitors of Plasmodium falciparum proliferation (AID 504749);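 also: 0% = DMSO vehicle and full inhibition = artemisinin control; nearly all actives have a fitted effect of over 60% in size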; details: P. falciparum in erythrocytes, SYBR Green DNA, 72 h; series mostly up to 28.7 µM
# In short: as §2
# [11] = measured here: PEO1 parental Z-AUC
# [12] = TFE3-RCC UOK109 viability, measured here: UOK109 Z-AUC
# [13] = TFE3-RCC viability, measured here: UOK124 Z-AUC
# [14] = TFE3-RCC viability, measured here: UOK145 Z-AUC
smiles,measurement,setting,value
COc1c(N2C[C@@H]3CCCN[C@H]3C2)c(F)cc2c(=O)c(C(=O)O)cn(C3CC3)c12,Potency,[1],inactive
same,Potency,[2],inactive
same,Potency,[3],inactive
same,Potency,[4],6.62 µM (active)
same,Potency,[5],inactive
same,Potency,[6],inactive
same,Z-AUC,[7],0.687 (inactive)
same,Z-AUC,[7]; [11],0.58
same,Z-AUC,[7]; measured here: PEO4 Z-AUC,1.15
same,z-score,[8]; [12],0.422
same,z-score,[8]; [13],1.3
same,z-score,[8]; [14],1.53
same,"activity, negative = inhibition",[9]; parasite line A,-20.4% (inactive)
same,"activity, negative = inhibition",[9]; parasite line B,-3.01% (inactive)
same,Potency,3D7,inactive
same,Potency,AA1029,inactive
same,Potency,AS120,inactive
same,Potency,ATS189,inactive
same,Potency,ATS95,inactive
same,Potency,C2A,inactive
same,Potency,CP185,inactive
same,Potency,CP191,inactive
same,Potency,CP192,inactive
Clc1cccc(-c2nnnn2Cc2cccnc2)c1Cl,Potency,[10],inactive
same,Potency,[3],inactive
same,Potency,[4],inactive
same,Potency,[6],inactive
same,z-score,[8]; [12],0.93
same,z-score,[8]; [13],0.545
same,z-score,[8]; [14],0.374
CC(C)[C@H](C(=O)Nc1ccc(C(=O)NO)cc1)c1ccccc1,Potency,[10],0.469 µM (active)
same,Potency,[3],1.32 µM (active)
same,Potency,[5],0.469 µM (active)
same,Potency,[6],0.526 µM (active)
same,Potency,[7],1.38 µM (active)
same,Z-AUC,[7]; [11],-1.53
same,Z-AUC,[7]; measured here: PEO4 Z-AUC,-1.69
same,Potency,"[8]; TFE3-RCC UOK109 viability, active = Z-AUC below -0.8 in all three lines",1.87 µM (active)
same,z-score,[8]; [12],-1.43
same,z-score,[8]; [13],-1.8
same,z-score,[8]; [14],-1.54
CN1c2cc(O)c(N=NC(N)=O)cc2CC1S(=O)(=O)O (stereo unspecified),Potency,[1],inactive
same,Potency,[2],inactive
same,Potency,[3],inactive
same,Potency,[4],14.8 µM (active)
same,Potency,[5],inactive
same,Potency,[6],inactive
same,z-score,[8]; [12],0.359
same,z-score,[8]; [13],0.697
same,z-score,[8]; [14],0.51
same,"activity, negative = inhibition",[9]; parasite line A,-0.188% (inactive)
same,"activity, negative = inhibition",[9]; parasite line B,7.8% (inactive)
same,Potency,3D7,inactive
same,Potency,7G8,inactive
same,Potency,AA1029,inactive
same,Potency,AS120,inactive
same,Potency,ATS189,inactive
same,Potency,ATS95,inactive
same,Potency,C2A,inactive
same,Potency,CP185,inactive
same,Potency,CP191,inactive
same,Potency,CP192,inactive
CCCCCN(CCC12CC3CC(CC(C3)C1)C2)C(=O)NCCCc1ccncc1,Potency,[10],18.7 µM (active)
same,Potency,[3],20.9 µM (active)
same,Potency,[4],inactive
same,Potency,[5],16.6 µM (active)
same,Potency,[6],8.33 µM (active)
same,Z-AUC,[7],-0.0878 (inactive)
same,Z-AUC,[7]; [11],0.162
same,Z-AUC,[7]; measured here: PEO4 Z-AUC,-0.141
c1ccc2c(CCNc3ccc(Nc4ccncc4)cc3)c[nH]c2c1,Potency,[1],16.6 µM (active)
same,Potency,[2],20.9 µM (active)
same,Potency,[3],20.9 µM (active)
same,Potency,[4],inactive
same,Potency,[5],14.8 µM (active)
same,Potency,[6],11.8 µM (active)
same,Potency,[7],1.23 µM (active)
same,Z-AUC,[7]; [11],-1.4
same,Z-AUC,[7]; measured here: PEO4 Z-AUC,-1.17
CCN1CCN(Cc2ccc(-c3cc4c(N[C@H](C)c5ccccc5)ncnc4[nH]3)cc2)CC1,Potency,[10],0.662 µM (active)
same,Potency,[2],1.66 µM (active)
same,Potency,[5],3.72 µM (active)
same,Potency,[6],2.96 µM (active)
same,Z-AUC,[7],-1.03 (inactive)
same,Z-AUC,[7]; [11],0.0439
same,Z-AUC,[7]; measured here: PEO4 Z-AUC,-0.489
